Common to all, as to assay: glycan array binding signal (z-score within array); higher = stronger binding
Common to all, as to details: glycan notation: IUPAC condensed, linker removed

For one assay, the target named is Fuc(a1-2)Gal(b1-4)GlcNAc. In short, it runs like this:
(§1)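 Arrays were curated from the Consortium for Functional Glycomics database, 3228 in total, and kept only where the protein sequence was available. Binding is expressed as a within-array Z-score. This score was averaged across arrays of the same protein sequence at different concentrations or buffers and across linkers, and negative values can be read as non-binding.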

Assay [1] deals with Gal(b1-3)GalNAc(b1-4)[Neu5Ac(a2-3)]Gal(b1-4)Glc. In short, it runs like this: as §1
Assay [2] addresses Gal(b1-3)[Fuc(a1-4)]GlcNAc. In short, it runs like this:
as §1

The target of assay [3] is Gal(b1-3)[GlcNAc(b1-6)]GalNAc. In short, it runs like this: as §1
For assay [4], the target named is Gal(b1-4)GlcNAc(b1-3)Gal(b1-4)GlcNAc(b1-3)Gal(b1-4)GlcNAc. Put shortly: as §1
The target in assay [5] is Gal(b1-4)GlcNAc(b1-6)[Gal(b1-3)]GalNAc. Put shortly: as §1
The target in a further assay is Gal3S(b1-4)Glc6S. In short, it runs like this: as §1
A further assay deals with Gal3S(b1-4)GlcNAc6S. Put shortly:
as §1

A further assay addresses Gal3S6S(b1-4)GlcNAc. Put shortly:
as §1

For another assay, the target named is Gal3S6S(b1-4)GlcNAc6S. Put shortly: as §1
Another assay deals with Gal6S(b1-4)Glc6S. Put shortly:
as §1

The target of assay [6] is GlcNAc(b1-6)Gal(b1-4)GlcNAc. Put shortly:
as §1

For assay [7], the target named is Man(a1-2)Man(a1-2)Man(a1-3)Man. In short, it runs like this: as §1
Assay [8] addresses Neu5Ac(a2-3)Gal(b1-3)GlcNAc6S. Put shortly: as §1
Assay [9] concerns the target Neu5Ac(a2-3)Gal(b1-4)GlcNAc. In short, it runs like this: as §1
For assay [10], the target named is Neu5Ac(a2-3)Gal(b1-4)[Fuc(a1-3)]GlcNAc(b1-3)Gal(b1-4)GlcNAc. In short, it runs like this:
as §1

Assay [11] deals with Neu5Ac(a2-3)[GalNAc(b1-4)]Gal(b1-4)Glc. Put shortly:
as §1

Assay [12] has as its target Neu5Ac(a2-3)[Neu5Ac(a2-6)]GalNAc. In short, it runs like this:
as §1

For another assay, the target named is Neu5Ac(a2-8)Neu5Ac. Put shortly: as §1
A further assay addresses Fuc(a1-4)GlcNAc. In short, it runs like this: as §1
A further assay concerns the target Gal(b1-2)Gal. Put shortly: as §1
The target of another assay is Gal(b1-3)Gal. Put shortly:
as §1

In assay [13] the target is Gal(b1-3)[Neu5Ac(a2-6)]GlcNAc. In short, it runs like this:
as §1

In assay [14] the target is Gal3S(b1-3)[Fuc(a1-4)]GlcNAc. Put shortly: as §1
In a further assay the target is Gal4S6S(b1-4)GlcNAc. Put shortly:
as §1

A further assay addresses GlcA(b1-3)Gal. Put shortly: as §1
The target of assay [15] is GlcNAc(b1-3)Gal(b1-4)GlcNAc(b1-3)Gal(b1-4)GlcNAc. Put shortly: as §1
The target of assay [16] is GlcNAc(b1-4)[GlcNAc(b1-6)]GalNAc. Put shortly:
as §1

In the next assay the target is Kdn(a2-3)Gal(b1-3)GlcNAc. Put shortly:
as §1

The target in assay [17] is Man(a1-2)Man(a1-2)Man(a1-3)[Man(a1-2)Man(a1-6)[Man(a1-3)]Man(a1-6)]Man(b1-4)GlcNAc(b1-4)GlcNAc. Put shortly: as §1
The target in assay [18] is Man(a1-2)Man(a1-3)[Man(a1-2)Man(a1-6)]Man. In short, it runs like this:
as §1

A further assay concerns the target Man(b1-4)GlcNAc. Put shortly:
as §1

Assay [19] addresses Neu5Ac(a2-3)Gal(b1-3)GlcNAc. Put shortly: as §1
Assay [20] addresses Neu5Ac(a2-3)Gal(b1-3)[Neu5Ac(a2-6)]GalNAc. In short, it runs like this:
as §1

Assay [21] deals with Neu5Ac(a2-3)Gal(b1-4)[Fuc(a1-3)]GlcNAc(b1-3)Gal(b1-4)[Fuc(a1-3)]GlcNAc(b1-3)Gal(b1-4)[Fuc(a1-3)]GlcNAc. In short, it runs like this: as §1
For the next assay, the target named is Neu5Ac(a2-6)GalNAc. Put shortly:
as §1

Assay [22] deals with Neu5Ac(a2-8)Neu5Ac(a2-8)Neu5Ac. Put shortly:
as §1

The sample as a whole holds a higher share of the strongest signals than the screen did.

B1: TREM-2 (Mus musculus), Q99NH8 (protein)
chain: MGPLHQFLLLLITALSQALNTTVLQGMAGQSLRVSCTYDALKHWGRRKAWCRQLGEEGPCQRVVSTHGVWLLAFLKKRNGSTVIADDTLAGTVTITLKNLQAGDAGLYQCQSLRGREAEVLQKVLVEVLEDPLDDQDAGDLWVPEESSSFEGAQVEHSTSRNQETSFPPTSILLLLACVLLSKFLAASILWAVARGRQKPGTPVVRGLDCGQDAGHQLQILTGPGGT
Consider B1, for which the “glycan array binding signal (z-score)” value with Fuc(a1-2)Gal(b1-4)GlcNAc is -0.407; in assay [1], -0.342; in [2], -0.368; in assay [3] it was -0.349; in assay [4] it was -0.287; in [5], -0.354. Further, the “glycan array binding signal (z-score)” value is 4.24 with Gal3S(b1-4)Glc6S; 4.02 with Gal3S(b1-4)GlcNAc6S; 4.4 with Gal3S6S(b1-4)GlcNAc; 4.74 with Gal3S6S(b1-4)GlcNAc6S; 3.17 with Gal6S(b1-4)Glc6S; -0.382 in [6]. Besides, the “glycan array binding signal (z-score)” value in assay [7] was -0.305; in [8], -0.078; in assay [9], -0.391; in assay [10] it was -0.043; in assay [11], -0.373; in assay [12], 0.289. Further, the “glycan array binding signal (z-score)” value with Neu5Ac(a2-8)Neu5Ac is -0.304.

B2: Dectin-1 CTLD (Mus musculus), Q6QLQ4 (protein)
chain: MKYHSHIENLDEDGYTQLDFSTQDIHKRPRGSEKGSRAPSSPWRPIAVGLGILCFVVVVVAAVLGALAFWRHNSGRNPEEKDNFLSRNKENHKPTESSLDEKVAPSKASQTTGGFSQSCLPNWIMHGKSCYLFSFSGNSWYGSKRHCSQLGAHLLKIDNSKEFEFIESQTSSHRINAFWIGLSRNQSEGPWFWEDGSAFFPNSFQVRNTVPQESLLHNCVWIHGSEVYNQICNTSSYSICEKEL
As to B2, the “glycan array binding signal (z-score)” value with Fuc(a1-2)Gal(b1-4)GlcNAc is -0.083; with Fuc(a1-4)GlcNAc it was -0.141; in the assay with Gal(b1-2)Gal, -0.384; with Gal(b1-3)Gal, -0.471; in assay [1] it was -0.16; in assay [13], -0.392. For the same molecule, the “glycan array binding signal (z-score)” value was -0.474 in [14]; -0.021 with Gal4S6S(b1-4)GlcNAc; 4.11 in the assay with GlcA(b1-3)Gal; -0.18 in [15]; 9.99 in assay [16]; -0.044 with Kdn(a2-3)Gal(b1-3)GlcNAc. The “glycan array binding signal (z-score)” value was 0.004 in assay [17]; -0.241 in assay [18]; -0.259 in the assay with Man(b1-4)GlcNAc; -0.294 in [19]; -0.324 in [20]; -0.03 in assay [10]. Besides, the “glycan array binding signal (z-score)” value was 7.53 in assay [21], -0.211 in [12], 0.06 with Neu5Ac(a2-6)GalNAc and 5.28 in assay [22].

Values taken from the supplement of paper PMC8728848.
